Measured values reported in the supplement of paper PMC12282887.
± gives the standard deviation of the averaged measurements.

Experiments:
Assay in all cases: promoter activity interaction Z-score (Lux/OD deviation from empty-vector control); higher = stronger promoter induction by the compound
[1] = system: E. coli BW25113 acrABp lux reporter
Method in brief: (§1)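 E. coli BW25113 (wild type or marA, soxS or rob deletion) carrying low-copy luxCDABE promoter reporters grew in 40 µl LB Lennox in 384-well plates at 37°C. Each compound was tested at four 1:2 dilutions in biological duplicates. OD600 and luminescence were read every 30 min for 12 h. Areas were taken over 0–8 h (wild type) or 1–9 h (mutants), and wells below 10% of median growth area were removed. The score is the Z-transformed residual of growth-normalised luminescence fitted against the empty-vector control.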

[2] = system: E. coli BW25113 micFp lux reporter
Method in brief: as §1

[3] = system: E. coli BW25113 ompFp lux reporter
Method in brief: as §1

[4] = system: E. coli BW25113 robp lux reporter
Method in brief: as §1

[5] = system: E. coli BW25113 soxSp lux reporter
Method in brief: as §1

[6] = system: E. coli BW25113 tolCp lux reporter
Method in brief: as §1

[7] = 17.3 µg/ml, genetic background: wild type
[8] = 17.3 µg/ml, genetic background: ΔmarA
[9] = 17.3 µg/ml, genetic background: Δrob
[10] = 17.3 µg/ml, genetic background: ΔsoxS
[11] = 34.5 µg/ml, genetic background: wild type
[12] = 34.5 µg/ml, genetic background: ΔmarA
[13] = 34.5 µg/ml, genetic background: Δrob
[14] = 34.5 µg/ml, genetic background: ΔsoxS
[15] = 69.1 µg/ml, genetic background: wild type
[16] = 69.1 µg/ml, genetic background: ΔmarA
[17] = 69.1 µg/ml, genetic background: Δrob
[18] = 69.1 µg/ml, genetic background: ΔsoxS
[19] = 138.1 µg/ml, genetic background: wild type
[20] = 138.1 µg/ml, genetic background: ΔmarA
[21] = 138.1 µg/ml, genetic background: Δrob
[22] = 138.1 µg/ml, genetic background: ΔsoxS

## O=C(O)c1ccccc1O [Salicylate]
[1]; [7]
  promoter activity interaction Z-score: -0.103 ± 0.014
[1]; [8]
  promoter activity interaction Z-score: -0.589 ± 0.63
[1]; [9]
  promoter activity interaction Z-score: -0.226 ± 0.24
[1]; [10]
  promoter activity interaction Z-score: -0.152 ± 0.11
[1]; [11]
  promoter activity interaction Z-score: -0.242 ± 0.057
[1]; [12]
  promoter activity interaction Z-score: -0.128 ± 0.11
[1]; [13]
  promoter activity interaction Z-score: -0.178 ± 0.057
[1]; [14]
  promoter activity interaction Z-score: -0.392 ± 0.55
[1]; [15]
  promoter activity interaction Z-score: -0.168 ± 0.043
[1]; [16]
  promoter activity interaction Z-score: -0.559 ± 0.22
[1]; [17]
  promoter activity interaction Z-score: -0.327 ± 0.03
[1]; [18]
  promoter activity interaction Z-score: -0.194 ± 0.22
[1]; [19]
  promoter activity interaction Z-score: 1.16 ± 0.76
[1]; [20]
  promoter activity interaction Z-score: 0.299 ± 0.12
[1]; [21]
  promoter activity interaction Z-score: 0.954 ± 0.4
[1]; [22]
  promoter activity interaction Z-score: 1.34 ± 0.39
[2]; [7]
  promoter activity interaction Z-score: 0.432 ± 0.15
[2]; [8]
  promoter activity interaction Z-score: -0.066 ± 0.12
[2]; [9]
  promoter activity interaction Z-score: 0.521 ± 0.42
[2]; [10]
  promoter activity interaction Z-score: 0.0126 ± 0.12
[2]; [11]
  promoter activity interaction Z-score: 0.534 ± 0.39
[2]; [12]
  promoter activity interaction Z-score: -0.0684 ± 0.18
[2]; [13]
  promoter activity interaction Z-score: 0.624 ± 0.05
[2]; [14]
  promoter activity interaction Z-score: 0.176 ± 0.22
[2]; [15]
  promoter activity interaction Z-score: 0.858 ± 0.46
[2]; [16]
  promoter activity interaction Z-score: 0.0541 ± 0.076
[2]; [17]
  promoter activity interaction Z-score: 1.4 ± 0.11
[2]; [18]
  promoter activity interaction Z-score: 0.648 ± 0.042
[2]; [19]
  promoter activity interaction Z-score: 3.02 ± 0.49
[2]; [20]
  promoter activity interaction Z-score: 0.477 ± 0.32
[2]; [21]
  promoter activity interaction Z-score: 4.91 ± 0.15
[2]; [22]
  promoter activity interaction Z-score: 3.15 ± 0.65
[3]; [7]
  promoter activity interaction Z-score: -0.258 ± 0.037
[3]; [8]
  promoter activity interaction Z-score: -0.336 ± 0.23
[3]; [9]
  promoter activity interaction Z-score: -0.349 ± 0.016
[3]; [10]
  promoter activity interaction Z-score: -0.27 ± 0.18
[3]; [11]
  promoter activity interaction Z-score: -0.259 ± 0.41
[3]; [12]
  promoter activity interaction Z-score: -0.439 ± 0.33
[3]; [13]
  promoter activity interaction Z-score: -0.523 ± 0.35
[3]; [14]
  promoter activity interaction Z-score: 0.344 ± 0.3
[3]; [15]
  promoter activity interaction Z-score: -0.272 ± 0.29
[3]; [16]
  promoter activity interaction Z-score: -0.133 ± 0.11
[3]; [17]
  promoter activity interaction Z-score: 0.0991 ± 0.22
[3]; [18]
  promoter activity interaction Z-score: 0.35 ± 0.33
[3]; [19]
  promoter activity interaction Z-score: 0.5 ± 0.64
[3]; [20]
  promoter activity interaction Z-score: -0.462 ± 0.05
[3]; [21]
  promoter activity interaction Z-score: 0.991 ± 0.12
[3]; [22]
  promoter activity interaction Z-score: 0.357 ± 1.6
[4]; [7]
  promoter activity interaction Z-score: 0.135 ± 0.21
[4]; [8]
  promoter activity interaction Z-score: -0.248 ± 0.33
[4]; [9]
  promoter activity interaction Z-score: -0.0314 ± 0.15
[4]; [10]
  promoter activity interaction Z-score: -0.476 ± 0.16
[4]; [11]
  promoter activity interaction Z-score: -0.293 ± 0.019
[4]; [12]
  promoter activity interaction Z-score: 0.052 ± 0.1
[4]; [13]
  promoter activity interaction Z-score: -0.218 ± 0.033
[4]; [14]
  promoter activity interaction Z-score: 0.365 ± 0.091
[4]; [15]
  promoter activity interaction Z-score: -0.0138 ± 0.24
[4]; [16]
  promoter activity interaction Z-score: -0.259 ± 0.74
[4]; [17]
  promoter activity interaction Z-score: 0.387 ± 0.029
[4]; [18]
  promoter activity interaction Z-score: -0.512 ± 0.077
[4]; [19]
  promoter activity interaction Z-score: -0.0563 ± 0.13
[4]; [20]
  promoter activity interaction Z-score: -0.611 ± 0.22
[4]; [21]
  promoter activity interaction Z-score: 0.693 ± 0.087
[4]; [22]
  promoter activity interaction Z-score: -0.616 ± 0.21
[5]; [7]
  promoter activity interaction Z-score: 0.0635 ± 0.14
[5]; [8]
  promoter activity interaction Z-score: -0.172 ± 0.0058
[5]; [9]
  promoter activity interaction Z-score: -0.0541 ± 0.36
[5]; [10]
  promoter activity interaction Z-score: -0.237 ± 0.017
[5]; [11]
  promoter activity interaction Z-score: -0.0796 ± 0.076
[5]; [12]
  promoter activity interaction Z-score: -0.219 ± 0.049
[5]; [13]
  promoter activity interaction Z-score: -0.0336 ± 0.1
[5]; [14]
  promoter activity interaction Z-score: -0.0124 ± 0.14
[5]; [15]
  promoter activity interaction Z-score: -0.0424 ± 0.045
[5]; [16]
  promoter activity interaction Z-score: -0.126 ± 0.076
[5]; [17]
  promoter activity interaction Z-score: 0.239 ± 0.18
[5]; [18]
  promoter activity interaction Z-score: 0.207 ± 0.22
[5]; [19]
  promoter activity interaction Z-score: 0.0689 ± 0.0036
[5]; [20]
  promoter activity interaction Z-score: 0.491 ± 0.041
[5]; [21]
  promoter activity interaction Z-score: 0.434 ± 0.012
[5]; [22]
  promoter activity interaction Z-score: 0.177 ± 0.4
[6]; [7]
  promoter activity interaction Z-score: -0.0562 ± 0.66
[6]; [8]
  promoter activity interaction Z-score: -0.946 ± 0.55
[6]; [9]
  promoter activity interaction Z-score: 0.0451 ± 0.3
[6]; [10]
  promoter activity interaction Z-score: 0.372 ± 0.27
[6]; [11]
  promoter activity interaction Z-score: -0.65 ± 0.46
[6]; [12]
  promoter activity interaction Z-score: -0.0216 ± 0.48
[6]; [13]
  promoter activity interaction Z-score: -0.226 ± 0.041
[6]; [14]
  promoter activity interaction Z-score: 0.227 ± 0.47
[6]; [15]
  promoter activity interaction Z-score: -0.276 ± 0.26
[6]; [16]
  promoter activity interaction Z-score: -0.251 ± 0.18
